In all, about 110,000 compounds were measured (“z-score”: median about -0.1, highest 2% from about 2 on). The full list was thinned out, with the highest values kept by preference. Activity calls are given as the source filed them.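 How the source made its calls: active means z-score in the third read window above 3 or below -3; inactive means the rest.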

In PubChem BioAssay AID488969 (Vanderbilt High Throughput Screening Facility, 2010) one finds z-score data, which are given here for 107 compounds.

The target of this experiment is Metabotropic glutamate receptor 8 (Rattus norvegicus) (UniProt P70579). Nature of the experiment: mGluR8 Gi/Go-coupled signaling modulation – cell-based, rat, thallium flux, HTS, primary screen (AID 488969). The following applies: HEK293 rat mGluR8, GIRK (G protein-gated inwardly rectifying potassium channel) thallium flux, FluoZin2; at 10 µM; stronger effect = higher value; submaximal glutamate (EC20) added with thallium.
Metabotropic glutamate receptor 8 (Rattus norvegicus), sequence (P70579 whole entry, looked up): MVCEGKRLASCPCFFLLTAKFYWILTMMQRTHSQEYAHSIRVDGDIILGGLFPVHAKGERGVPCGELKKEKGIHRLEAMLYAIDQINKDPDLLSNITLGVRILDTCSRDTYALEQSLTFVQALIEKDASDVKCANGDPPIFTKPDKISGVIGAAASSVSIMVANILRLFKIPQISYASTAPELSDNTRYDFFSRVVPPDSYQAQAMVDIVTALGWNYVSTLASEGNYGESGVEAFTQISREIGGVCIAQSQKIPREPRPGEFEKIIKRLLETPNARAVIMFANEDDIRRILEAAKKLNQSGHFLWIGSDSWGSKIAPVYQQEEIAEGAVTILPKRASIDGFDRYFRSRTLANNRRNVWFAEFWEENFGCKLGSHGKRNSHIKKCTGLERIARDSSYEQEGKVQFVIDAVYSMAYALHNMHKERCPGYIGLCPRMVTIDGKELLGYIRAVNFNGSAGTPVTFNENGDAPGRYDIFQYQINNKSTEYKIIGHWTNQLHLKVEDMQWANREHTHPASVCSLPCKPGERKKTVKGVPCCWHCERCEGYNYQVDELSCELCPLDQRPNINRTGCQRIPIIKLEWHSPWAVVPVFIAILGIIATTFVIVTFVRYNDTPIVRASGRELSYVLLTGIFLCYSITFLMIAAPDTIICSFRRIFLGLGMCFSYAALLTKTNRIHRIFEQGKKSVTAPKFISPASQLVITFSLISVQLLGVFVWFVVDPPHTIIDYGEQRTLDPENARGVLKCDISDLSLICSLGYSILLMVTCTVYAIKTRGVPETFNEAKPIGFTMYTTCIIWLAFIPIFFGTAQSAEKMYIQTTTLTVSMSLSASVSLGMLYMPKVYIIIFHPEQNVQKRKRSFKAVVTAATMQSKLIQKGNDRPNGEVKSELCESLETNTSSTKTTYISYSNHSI
In turn, `CCOC(=O)C(NCCCO)c1ccccc1` (configuration not stated) yielded a z-score of -0.247. In the case of `COc1ccc(C)cc1NC(=O)NCCC1=CCCCC1`, the z-score is 10.6 (active). The compound `CCn1c(=O)n(CC)c2cc(S(N)(=O)=O)c(C)cc21` registered a z-score of 0.381. In turn, `COc1ccccc1C(=O)NNC(=S)NC(=O)c1ccco1` yielded a z-score of 1.4. Consider `CCOC(=O)C(=O)Nc1ccc2c(c1)OCO2`, for which the z-score was 0.0617. Regarding `CN1C(=O)NC(c2ccccc2)C2=C1CN(Cc1ccccc1)C2=O` (configuration not stated), the z-score is 7.33 (active). Regarding `COc1ccc(C2C3=C(CC(C)(C)CC3=O)Oc3ncn(CCO)c(=N)c32)cc1OC` (configuration not stated), the z-score is 0.234. In turn, `CCc1ccccc1NC(=O)c1cc2sccc2n1C` registered a z-score of -0.142. As for `CC(NC(=O)COc1ccccc1)C1COc2ccccc2O1` (configuration not stated), the z-score turned out to be -0.67. In the case of `N=c1c2c(ncn1CCN1CCOCC1)Oc1ccc3ccccc3c1C2c1ccccc1` (configuration not stated) it was 4.03 (active); in that of `O=C(COc1cc(O)c2c(=O)cc(-c3ccccc3)oc2c1)c1ccccc1`, 0.0143; in that of `COc1cc(C(=O)Nc2ccc(Oc3ncnc4sc(-c5ccccc5)cc34)cc2)cc(OC)c1OC`, 0.344. For `Cc1nn(CCc2n[nH]c(=S)n2C2CCCCC2)c(C)c1Br`, the z-score was -0.451. In turn, `Cn1c(C(=O)NCCCN2CCc3ccccc3C2)cc2c(=O)n(C)c3ccccc3c21` came in with a z-score of 0.807. Compound `COc1cc2nc(-c3cccs3)oc(=O)c2cc1OC` returned a z-score of -0.693. `CN=Cc1sc2ccccc2c1O` displayed a z-score of 0.0625.

`CC(C)(C)c1ccc(-c2n[nH]c(=S)n2C2CCCC2)cc1`: the z-score is 4.4 (active). In turn, `Cc1cccc(/C=C/C(=O)c2cc(Br)ccc(=O)c2O)c1` came in with a z-score of 2.75. In the case of `COc1ccccc1OCC(=O)NNC(=S)NC(=O)c1ccco1` it was 0.0517. With `CC(C)Cn1cc(C(=O)NC2CCN(Cc3ccccc3)CC2)c2c3ccccc3n(C)c2c1=O`, the z-score is -0.13.

For the compound `C=CCNC(=O)NC(=O)CSc1nc2cc([N+](=O)[O-])ccc2n1-c1cccc(C(F)(F)F)c1`, the z-score was found to be 2.75. In turn, `COc1ccc(-n2c(=S)[nH]c3sc4c(c3c2=O)CCc2ccccc2-4)cc1` displayed a z-score of 0.114.

In the case of `CN(C1CCCCC1)S(=O)(=O)c1ccc(NC(=S)NC(=O)c2cccs2)cc1`, the z-score turned out to be 2.93.

`N#Cc1cc(C(=O)c2ccccc2OCC(=O)Nc2ccccc2Cl)cn(C2CCCCC2)c1=O`: the z-score was -0.433. In the case of `COc1ccc(S(=O)(=O)N2CCC(C(=O)NCc3ccccn3)CC2)cc1Cl`, the z-score worked out at -0.477.

In turn, `COc1ccc(OCC(=O)N2CCN(c3nnc(-c4ccccc4)c4ccccc34)CC2)cc1` displayed a z-score of 0.267. Consider `CCOC(=O)/C(N=Nc1c(Br)cc(Br)cc1Br)=C(\C)O`, for which the z-score is 0.239. As for `Cc1c(C(N)=O)sc2ncn(CC(=O)OC(C)C)c(=O)c12`, the z-score was 0.619. Regarding `O=C1N=C(N2CCN(c3cccc4ccccc34)CC2)S/C1=C/c1cccs1`, the z-score is -0.0125.

Compound `CS(=O)(=O)N(CC(=O)O)c1ccc2c(c1)OCO2` gave a z-score of -2.86. Turning to `O=C(NC(=S)Nc1ccccn1)c1cc(-c2ccccc2)nc2ccccc12`, the z-score was 3.22 (active).

Compound `O=C(NC(=S)Nc1ccc(NC(=O)c2ccco2)cc1)c1ccccc1` registered a z-score of -0.416. Take `O=C(Nc1nc(-c2ccc(Cl)s2)cs1)c1ccccc1`: the z-score is 0.171. In the case of `Cc1occc1C(=O)N/N=C/C1=C(N2CCOCC2)C(=C\c2ccc(Cl)cc2Cl)/CC1` it was 0.0547.

The compound `CC1CN(C(=O)CSc2nc(-c3ccc(F)cc3)cs2)CC(C)O1` (configuration not stated) registered a z-score of -0.898.

Consider `C/C(=N/NC(=O)c1ccc(O)cc1)c1cccc([N+](=O)[O-])c1`, for which the z-score is -0.369. Consider `COc1ccc(N(CC(=O)NCc2ccco2)S(C)(=O)=O)cc1Cl`, for which the z-score amounted to -0.0738. `O=C(NNC(=O)C1CCN(Cc2ccccc2)CC1)c1cccc(Cl)c1` registered a z-score of 0.0829. In the case of `CCN(CC)c1ccc(C(=O)O)cc1` it was -0.133; in that of `O=C(C1CCCN1S(=O)(=O)c1cccc2cccnc12)N1CCc2ccccc21` (configuration not stated), 2.97; in that of `CS(=O)(=O)Nc1ccc(C(=O)NCCC2=CCCCC2)cc1`, 1.28. In turn, `COC(=O)c1ccc(/C=N\N2CCN(Cc3ccc(C)cc3)CC2)cc1` displayed a z-score of -0.269. Consider `CCCCC(=O)Nc1nn(CCC)c2nc3ccccc3cc12`, for which the z-score was determined as -1.22.

`O=S(=O)(Nc1cccnc1)c1cc(Cl)ccc1Cl`: the z-score came to -0.00571.

As for `CCOC(=O)Cn1c(=O)oc2cc(S(=O)(=O)NCCc3ccc(C)cc3)ccc21`, the z-score was -0.171. `CN(/N=C/c1ccc(O)cc1O)c1nc(-c2ccccc2)cc(-c2ccccc2)n1`: the z-score is 0.141. For the compound `Nc1ccc(SC(F)(F)F)cc1C(=O)c1ccccc1`, the z-score is -0.00154. With `O=C1CC(c2ccco2)Sc2nc3ccccc3n21` (configuration not stated), the z-score was 3.22 (active). Take `COC(=O)c1ccc(OC(=O)c2ccco2)cc1`: the z-score was 0.696. In the case of `CCCn1c(=S)[nH]c2cc(C(=O)N3CCN(c4ccccc4OC)CC3)ccc2c1=O`, the z-score is 0.596. Compound `Cc1ccc(CSc2nnc(-c3ccc(S(=O)(=O)N4CCCC4)cc3)o2)cc1` showed a z-score of 1.62. Take `COc1cc(C(=O)Nc2nnc(C)s2)cc(OC)c1OC`: the z-score was 0.381.

On to `O=c1c2ccccc2sc2ccc(Cl)cc12`, for which the z-score amounted to -0.316. In the case of `O=[N+]([O-])c1ccc(/C=N/NC(=S)Nc2ccccc2)o1` it was 2.92. Turning to `CCOCCOc1nc2c(c(=O)n(C)c(=O)n2C)n1CCc1ccccc1`, the z-score was -0.18.

`S=C(Nc1cccc(Cl)c1Cl)Nn1cnnc1` gave a z-score of -0.236. In turn, `CC1CCN(S(=O)(=O)c2cc(C(=O)N3CCN(c4ncccn4)CC3)ccc2Br)CC1` yielded a z-score of -0.827. In the case of `O=C(Nc1ccc(N2CCOCC2)cc1)C1CCCN(S(=O)(=O)c2cccc(C(F)(F)F)c2)C1` (configuration not stated) it was 2.63; in that of `Cc1ccccc1Cn1c(=N)n(CC(O)c2ccco2)c2ccccc21` (configuration not stated), 3.34 (active); in that of `O=C(Cn1c(=O)n(-c2ccccc2)c(=O)c2sccc21)N1CCCC1`, -0.24. For the compound `Cc1cccc(NC(=S)N/N=C2/CCCCc3ccccc32)c1`, the z-score is 0.797.

In turn, `Cc1cc(NS(=O)(=O)c2ccc(NC(=O)c3oc4ccccc4c3C)cc2)no1` gave a z-score of 0.155. Take `Cc1ccccc1C(=O)Nc1nncs1`: the z-score was -0.0319.

Turning to `CCN1CCN(CCCNC(=O)c2cc3c(=O)[nH]c4ccccc4c3s2)CC1`, the z-score is 0.477. The value for `Cc1scc(-c2n[nH]c(=S)n2C(C)c2ccccc2)c1C` (configuration not stated) was -1.43; that for `Cn1c(=O)c2[nH]c(-c3cccnc3)nc2n(C)c1=O` was 0.366; that for `Cc1ccc(C)c(NC(=S)NC(NC(=O)OCc2ccccc2)C(Cl)(Cl)Cl)c1` (configuration not stated) was -0.108. For the compound `CC1CCCCN1CC(=O)Nc1ccc(Oc2ccccc2)cc1` (configuration not stated), the z-score is 3.58 (active). For `O=C(N/N=C/c1c(Cl)cccc1Cl)c1ccc(F)cc1`, the z-score was -0.476.

For `CCn1c(SCc2ccc(Cl)cc2)nc2nc3c(cc2c1=O)CCCC3`, the z-score was 0.193. In the case of `COc1cc(OC)cc(C(=O)Nc2ccc(-c3nc4ccccc4o3)cc2)c1` it was -0.273; in that of `CCOc1cc(N2CCOCC2)c(OCC)cc1NC(=O)Cc1cccc2ccccc12`, -0.178. The value for `CCc1ccc(NCc2cc3c(C)nn(-c4ccccc4)c3[nH]c2=O)cc1` was 5.48 (active). Consider `Cc1sc2nc(CN3CCCC3)nc(N3CCC(C(N)=O)CC3)c2c1C`, for which the z-score was -0.212. In the case of `CN(c1ccc(OCC(=O)OCC(=O)Nc2ccc(F)cc2)cc1)S(=O)(=O)c1ccc(Cl)cc1` it was -0.231; in that of `O=C(NCc1ccccc1)c1ccc2c(=O)n(CCCN3CCCC3=O)c(=S)[nH]c2c1`, 4.92 (active); in that of `O=C(CC1NC2CCCCC2NC1=O)Nc1cccc(C(F)(F)F)c1` (configuration not stated), 0.497. The compound `COc1cccc2sc(NC(=O)c3ccc(Br)s3)nc12` yielded a z-score of 0.601. `Cc1cccc(NC(=S)NNC(=O)c2ccc(Br)o2)c1` showed a z-score of 1.14. `Cc1cc2nnc(SC(C)C)n2c2ccccc12` had a z-score of -1.9. In the case of `Cc1cccc(CSCCNC(=O)Nc2ccccc2)c1`, the z-score is -0.872. Regarding `Cc1ccc(-c2ccc(/C=N/NC(=S)Nc3ccccc3)o2)cc1[N+](=O)[O-]`, the z-score stood at 0.442. `CCOc1ccc(C(=O)CN2CCN(S(=O)(=O)c3ccc(Br)cc3)CC2)cc1`: the z-score was 4.08 (active). Consider `Cc1snc(SCC(=O)N/N=C(\N)COc2ccc(F)cc2)c1C#N`, for which the z-score is 0.165. Regarding `Cc1nc2ccc(S(=O)(=O)NC(C(=O)NCc3ccc4c(c3)OCO4)C(C)C)cc2s1` (configuration not stated), the z-score is -0.0773. The compound `CCOc1cc(CNCCc2ccc(S(N)(=O)=O)cc2)ccc1OCC(=O)NC1CCCCC1` displayed a z-score of 0.417. `CCOC(=O)CN1C(=O)C(C)(C)Oc2ccc(C(=O)Nc3ccccc3OC)cc21` showed a z-score of 2.42. The value for `CC(C)Cn1c(=O)c(C(=O)N/N=C/c2cccc(F)c2)c(O)c2ccccc21` was 0.163; that for `CCCCCCn1ccc(=N)cc1` was 0.937.

On to `O=C(COc1ccc(S(=O)(=O)NC2CCCCC2)cc1Cl)Nc1ccc2c(c1)OCO2`, for which the z-score is 0.2.

Turning to `Cn1nc(C(=O)NC2CCCCCC2)ccc1=O`, the z-score was 1.32. `COc1ccc(N2CCN(C(=O)CN(c3ccccc3)S(=O)(=O)c3ccc(OC)cc3)CC2)cc1` registered a z-score of -0.0102. As to `Cc1ccc(C)c(NC(=O)CS(=O)(=O)c2cn(C)c3ccccc23)c1`, the z-score was 0.61.

On to `CNC(=O)c1ccc(-n2nc(C)cc2-c2ccccc2)cc1`, for which the z-score is -0.167. In turn, `CCOc1ccccc1C(=O)NC(CO)C(=O)O` (configuration not stated) registered a z-score of -0.109. In the case of `CCn1c(-c2csc3c2CCCC3)n[nH]c1=S`, the z-score was -0.181. The compound `CCc1ccc(/C=C(\Cl)c2nc3cc(Cl)ccc3c(=O)[nH]2)cc1` gave a z-score of 0.511.

On to `COc1ccc(CCN(Cc2cccs2)S(=O)(=O)c2ccc(S(=O)(=O)N3CCC(C)CC3)cc2)cc1OC`, for which the z-score came out at -0.101. Regarding `CCCCNC(=O)c1ccccc1NC(=O)CN(c1ccccc1)S(=O)(=O)N(C)C`, the z-score stood at 2.11. For `O=C(NC1CCCCC1)N(Cc1nc2ccccc2c(=O)[nH]1)C1CCCC1`, the z-score is 0.129.

Take `O=C(CSc1ncnc2c1cnn2-c1ccc(Cl)cc1)NCc1ccc2c(c1)OCO2`: the z-score was 3.12 (active). As to `CCCCCCOC(=O)C(C#N)c1nc2ccccc2nc1N1CCN(C)CC1` (configuration not stated), the z-score is 2.73.

For the compound `Cc1cccc(OCc2nnc(SCC(=O)N3CCc4ccccc43)n2C)c1`, the z-score stood at 2.88. Take `CCOC(=O)c1c(NC(=O)CSc2nc3ccccc3s2)sc(C(C)=O)c1C`: the z-score was -0.129.

`CCc1ccccc1NC(=S)N1CCC(C(=O)c2ccc(F)cc2)CC1` returned a z-score of 0.202. `Cc1c(C#N)c2ncn(Cc3ccccn3)c(=O)c2n1-c1ccccc1` displayed a z-score of -0.89.

For `CCOC(=O)c1c(N)sc2c(OCC)c(Br)ccc12`, the z-score amounted to 0.151.
